Measurements taken from PubChem BioAssay (NCI).
About 83,000 compounds went through this panel and 20% of them were active in at least one assay; those are over-represented in the sample as a whole.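 96-well plates, one dose, 48 hours. Percent growth reported; active if below 10.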 A number with no mark means an inactive call. Activity calls are given as the source filed them.

Tests used:
Test in all cases: NCI-60 one-dose screen, 48 h (100 = growth as untreated, 0 = no growth, -100 = all killed)
Details in all cases: 10 µM unless noted
[1] = test system: SR leukemia
[2] = test system: RPMI-8226 leukemia
[3] = test system: OVCAR-8 ovarian
[4] = test system: OVCAR-5 ovarian
[5] = test system: OVCAR-4 ovarian
[6] = test system: SK-OV-3 ovarian
[7] = test system: IGROV1 ovarian
[8] = test system: OVCAR-3 ovarian
[9] = test system: HS 578T breast
[10] = test system: NCI/ADR-RES ovarian
[11] = test system: T-47D breast
[12] = test system: BT-549 breast
[13] = test system: MDA-MB-435 melanoma
[14] = test system: SW-620 colon
[15] = test system: MCF7 breast
[16] = test system: HCT-116 colon
[17] = test system: HCC-2998 colon
[18] = test system: KM12 colon

| SMILES | growth [1] | growth [2] | growth [3] | growth [4] | growth [5] | growth [6] | growth [7] | growth [8] | growth [9] | growth [10] | growth [11] | growth [12] | growth [13] | growth [14] | growth [15] | growth [16] | growth [17] | growth [18] |
| --- | --- | --- | --- | --- | --- | --- | --- | --- | --- | --- | --- | --- | --- | --- | --- | --- | --- | --- |
| O=c1c(Cc2ccc(F)cc2)cc(-c2ccccc2)nn1C/C(=N/O)c1ccccc1 | 30.3% | 25.6% | 43.7% | 66.9% | 41.5% | 74.7% | 47.3% | 49.5% | 73.8% | 34.7% | 11.8% | 48.4% | 48.8% | 58.7% | 26.2% | 35.1% | 61.3% | 34.7% |
| N#C/C(Sc1nc2sc3c(c2c(=O)n1Cc1ccccc1)CCCC3)=C1/SC=C(c2ccc(Cl)cc2)N1c1ccccc1 | 25.4% | 68.3% | 61.6% | 83.7% | 93.5% | 88.6% | 38.2% | 112% | 75.2% | 83.5% | 91.5% | 101% | 109% | 89.9% | 82.5% | 83.5% | 87.2% | 95.8% |
| COc1cc2cc(Oc3ccc(NC(=O)Nc4ccc(F)c(C(F)(F)F)c4)cc3)c(C)nc2cc1OCCN1CCCCC1 | -46.1% (active) | -25.8% (active) | -55.5% (active) | 127% | 0.714% (active) | 115% | 34.7% | -92.5% (active) | 102% | 74.7% | 78.5% | 85.3% | -92.5% (active) | -76.2% (active) | -75% (active) | -89.8% (active) | 96.9% | -79.9% (active) |
| O=C(/C=C/c1ccc(Cl)cc1)c1ccc(Nc2ccnc3cc(Cl)ccc23)cc1 | -17% (active) | -41.9% (active) | 85.2% | 84.6% | 94.7% | 112% | 57% | 86.5% | 102% | 83.5% | 96.4% | 145% | 64.8% | 60.7% | 78.6% | 16.9% | 88.1% | 50% |
| C#CCOc1cccc(-c2ncnc3cc(NC(=O)CCl)ccc23)c1 | -11.5% (active) | -38.1% (active) | -5.91% (active) | -47.3% (active) | -25.6% (active) | 51% | -54.2% (active) | -78.2% (active) | 17% | 1.21% (active) | -33.8% (active) | -27.8% (active) | -24.7% (active) | -58.6% (active) | 3.63% (active) | -74.1% (active) | 56.6% | 16.2% |
| COc1cc2cc(Oc3ccc(NC(=O)Nc4ccc(Cl)c(Cl)c4)cc3)c(C)nc2cc1OCCN1CCCCC1 | -3.12% (active) | 79.1% | 32.1% | 137% | -16.5% (active) | 119% | 93.4% | 105% | 108% | 99.5% | 85.9% | 88.1% | 74.2% | 14.4% | 55.9% | 91.3% | 104% | 63.3% |
| COC(=O)[C@H](C)NC(=O)[C@@H]1CCCN1C(=O)CNC(=O)[C@H](C)N | 114% | 116% | 105% | 114% | 89.1% | 102% | 109% | 112% | 99.8% | 106% | 97.6% | 109% | 102% | 105% | 110% | 99.6% | 106% | 104% |
| CC1=C(C(=O)c2ccccc2)C(c2ccc3c(c2)OCO3)NC(=S)N1 (stereo not drawn) | 6.28% (active) | 44% | 46.7% | 72.5% | 82.3% | 51.6% | 46.1% | 12.9% | 23.4% | 43.3% | 67.9% | 50.6% | -49.5% (active) | 24.2% | 22% | 20.1% | 62.2% | 20% |
| Cc1ccc(-c2nnc(SCc3nc(N)nc(Nc4ccccc4F)n3)n2-c2ccccc2)cc1 | 92.4% | 83.7% | 88% | 95.9% | 86.7% | 102% | 81.4% | 102% | 87.1% | 98.2% | 85% | 97.9% | 99.6% | 93.6% | 94.9% | 98.4% | 126% | 101% |
| Cc1ccc(Nc2cc(N)nc(N)n2)cc1 | 105% | 93.5% | 103% | 107% | 96.9% | 98.1% | 92.4% | 99.6% | 100% | 95% | 98.9% | 113% | 106% | 102% | 86.5% | 104% | 96% | 95.5% |
| Nc1ncnc2c1N=C(c1ccc([N+](=O)[O-])cc1)CC(c1ccc3c(c1)OCO3)N2 (stereo not drawn) | 85.3% | 71.1% | 89.6% | 91.7% | 95.5% | 91.1% | 51.1% | 90.6% | 80.7% | 77.6% | 93% | 86.6% | 94% | 92% | 72.7% | 83.3% | 53.8% | 89.4% |
| Cc1cc(N2CCOCC2)nc(N(CCCNc2ccnc3cc(Cl)ccc23)Cc2ccc3c(c2)OCO3)n1 | -29.2% (active) | -2.52% (active) | -52.4% (active) | 22.7% | -37.9% (active) | 18.9% | 4.36% (active) | -88.6% (active) | 9.54% (active) | -36.1% (active) | -45.9% (active) | -38.3% (active) | -45.1% (active) | -3.78% (active) | 3.11% (active) | -76.9% (active) | -58.2% (active) | 0.0851% (active) |
| CCCS(=O)(=O)Nc1cccc(Nc2ncnc3cc(NC(=O)CCl)ccc23)c1Cl | 2.37% (active) | -32.1% (active) | 0.271% (active) | -65% (active) | -38.3% (active) | -4.59% (active) | -52.6% (active) | -85.3% (active) | 10.5% | 49.9% | -41.8% (active) | -68.2% (active) | -46.9% (active) | -33.6% (active) | -13% (active) | -27.9% (active) | 4.99% (active) | -32.2% (active) |
| CC(=O)Oc1ccccc1C(=O)N(Cc1ccc2c(Cl)cc(Cl)c(O)c2n1)c1ccccc1 | 39.7% | 36.1% | 34.9% | 77.2% | 36.2% | 64.5% | 42.8% | 40.9% | 76.5% | 8.97% (active) | 40.7% | 77.3% | 54.3% | 29.1% | 34.7% | 30.9% | 60.1% | 39.6% |
| O=c1ccc2c(ccc3ncccc32)o1 | 103% | 112% | 105% | 104% | 111% | 104% | 109% | 108% | 108% | 106% | 94.6% | 116% | 116% | 115% | 95.7% | 113% | 107% | 107% |
| CC(C)CCc1nc2ccc(NCc3ccc(OCCN4CCC(C)CC4)cc3)cc2[nH]1 | 14.2% | 68.6% | 96.6% | 95% | 80.6% | 102% | 79.3% | 71.9% | 84.3% | 97% | 97% | 77.1% | 89.2% | 89.3% | 62.3% | 65.1% | 42.7% | 87.6% |
